Experiment [1] can be described thus: AP1 Signaling Pathway (AID 357; active means well fitted curve in either direction with a large enough effect, not every such curve was filed as active;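 further: ME-180 reporter cells stimulated with EGF at its EC50 level; on the % scale 0 is the no-effect control and ±100 the full control effect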). As to conditions: ME-180 AP-1-bla reporter, EGF-induced, beta-lactamase ratio, 5 h; at 38 µM (top of the series). The method in brief: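 Beta-lactamase reporter under AP-1 response element, ME-180 background. Stimulus: EC50 EGF. Compound exposure 5 h, 37 °C. Detection: CCF4, 2.5 h RT, 460/530 nm. Values: AC50 from titration.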

Experiment [2] in a line: NFAT Signaling Pathway (AID 444; active means well fitted curve in either direction with a large enough effect, not every such curve was filed as active;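 further: carbachol stimulus at about its EC50 of 1 µM final; on the % scale 0 is the no-effect control and ±100 the full control effect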). As to conditions: Jurkat NFAT-bla M1, carbachol, beta-lactamase ratio, 5 h; at 38 µM (top of the series). In short, it runs like this:
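Read-out: CCF4 FRET ratio (460 nm/530 nm) after 1 h RT dye loading, used for %activity and AC50 from titration series. Cells: Jurkat NFAT-β-lactamase/M1 line, treated with compound plus 1 uM carbachol for 5 h, 37 °C.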

Experiment [3] is described as follows: Stat Signaling Pathway (AID 446; active means well fitted curve in either direction with a large enough effect, not every such curve was filed as active;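 further: ME-180 cervical cancer cells given 40 pM IL-6 alongside compound; SIE-controlled beta-lactamase reporter measured as 460/530 nm FRET emission ratio; on the % scale 0 is the no-effect control and ±100 the full control effect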). The note with it: ME-180 (cervical carcinoma) SIE beta-lactamase reporter, IL-6 stimulated, 5 h; at 38 µM (top of the series). The method in brief:
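Emission at 460 and 530 nm (excitation 405 nm) reports SIE-controlled beta-lactamase in ME-180 cells. Cells received compound with 40 pM IL-6 for 5 hrs at 37 C; data scaled between 300 pM IL-6 and 125 nM JAK-inhibitor controls.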

The target in experiment [4] is Glucocorticoid receptor (Homo sapiens) (UniProt P04150). The experiment in a line: GR-GFP Redistribution (AID 450;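 active means compounds whose dose series gives a full or clear partial fitted curve of increased nuclear translocation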; further: potency means the concentration at half of the fitted maximal effect). As to conditions: U2OS GR-GFP nuclear translocation, laser cytometry, 2 h.
Sequence of Glucocorticoid receptor (Homo sapiens) (P04150 whole entry, looked up, the tested form may be a part): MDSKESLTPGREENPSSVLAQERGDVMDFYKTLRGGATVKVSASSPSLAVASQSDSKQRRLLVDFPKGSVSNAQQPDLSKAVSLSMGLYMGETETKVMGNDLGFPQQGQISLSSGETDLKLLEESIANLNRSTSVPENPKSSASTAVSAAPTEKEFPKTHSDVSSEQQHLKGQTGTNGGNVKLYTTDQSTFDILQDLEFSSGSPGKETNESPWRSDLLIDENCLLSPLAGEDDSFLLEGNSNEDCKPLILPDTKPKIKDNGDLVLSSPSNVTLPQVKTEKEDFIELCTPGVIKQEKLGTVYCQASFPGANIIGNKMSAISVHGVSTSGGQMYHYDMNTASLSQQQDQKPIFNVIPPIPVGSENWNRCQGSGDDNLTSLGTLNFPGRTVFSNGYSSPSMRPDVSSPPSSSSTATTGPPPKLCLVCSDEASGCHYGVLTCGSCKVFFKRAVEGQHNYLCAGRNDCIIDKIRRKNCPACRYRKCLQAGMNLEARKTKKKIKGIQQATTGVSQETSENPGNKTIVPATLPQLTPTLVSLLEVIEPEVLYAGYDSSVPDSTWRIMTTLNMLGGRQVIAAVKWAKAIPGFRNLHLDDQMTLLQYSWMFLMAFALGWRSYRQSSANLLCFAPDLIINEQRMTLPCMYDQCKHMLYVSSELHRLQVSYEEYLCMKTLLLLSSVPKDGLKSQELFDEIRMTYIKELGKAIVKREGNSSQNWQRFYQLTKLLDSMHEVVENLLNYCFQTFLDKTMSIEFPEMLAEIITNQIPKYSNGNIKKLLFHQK
Experiment [5] shares this target. Description: GR-EFC Redistribution (AID 451; calls by dose curve; further: potency means the concentration at half of the fitted maximal effect). As to conditions: CHO-K1 GR-EFC translocation, beta-gal luminescence, 2 h. In short, it runs like this: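 Translocation of GR-ED fusion to nuclear EA restores b-gal, read by luminescence after 1 h room-temperature detection. Engineered CHO-K1 biosensor cells, 1,000/well, exposed 2 h at 37 C to titrations up to 46 uM final.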

In experiment [6] the target is Mitogen-activated protein kinase 10 (Mus musculus) (UniProt Q61831). Description: JNK3 AlphaScreen Assay (AID 530; active means well fitted curve in either direction with a large enough effect, not every such curve was filed as active;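 further: kinase came from lysate of stimulated human HepG2 cells; signal reports phosphorylation of biotinylated GST-cJun 1-79 at Ser73 with 10 µM ATP; on the % scale 0 is the no-effect control and ±100 the full control effect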). The method in brief:
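qHTS titrations with 15 min compound pre-incubation before adding ATP (10 uM final). Read-out: AlphaScreen of Ser73-phosphorylated biotin-GST-cJun using HepG2 lysate JNK3 activated by IL-1β and TNFα.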
(In Alpha technology, singlet oxygen from a donor bead excites a nearby acceptor bead.)

The target of experiment [7] is 3',5'-cyclic-AMP phosphodiesterase 4B (Homo sapiens) (UniProt Q07343). The experiment in a line: qHTS Assay for Inhibitors of PDE-IV (AID 607; active means well fitted activation curve with a large enough effect in the main read-out, with a control signal flat, not every such curve was filed as active; further: % of control where 0% means no effect). In short, it runs like this:
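The readout is membrane depolarisation from a cAMP-sensing CNG channel, detected with a potential dye at ex 535/em 590. Cells were HEK293-derived (endogenous PDE-IV) at 1000 cells/well, titrated up to 22.9 uM final.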

Experiment [8] concerns the target Guanine nucleotide-binding protein G(i) subunit alpha-1 (Homo sapiens) (UniProt P63096). The experiment in a line: qHTS Assay for Inhibitors of RGS12 GoLoco Motif Activity (Green Fluorophore) (AID 879).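 Further: 0% = labeled peptide with Gαi1 and full inhibition = labeled peptide alone without protein; negative values mean loss of peptide binding seen as reduced polarization.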 The method in brief: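 A drop in FITC polarization marked displacement of the FITC-tagged RGS12 GoLoco peptide (10 nM) from Gαi1 (50 nM). Compounds were incubated 10 min at room temperature in Tris pH 7.5 buffer containing 150 mM NaCl, 0.1 mM GDP and 0.05% NP40; unlabeled peptide titration served as control.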
(In general: In qHTS, concentration-response curves come from the screen itself.)

Experiment [9] has as its target Cytochrome P450 2C9 (Homo sapiens) (UniProt P11712). The experiment in a line: qHTS Assay for Inhibitors and Substrates of Cytochrome P450 2C9 (AID 883). Further: on the % scale 0 is the no-effect control and ±100 the full control effect; nearly all actives have a fitted effect of over 60% in size. The method in brief:
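Turnover of Luciferin-H (100uM, KM) by 10nM human CYP2C9 was measured over 60 min at 37C with NADPH regeneration; inhibitors and some substrates reduce luminescence. Data normalized to sulphaphenazole 57uM.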

Experiment [10] addresses Cytochrome P450 2D6 (Homo sapiens) (UniProt P10635). The experiment in a line: qHTS Assay for Inhibitors and Substrates of Cytochrome P450 2D6 (AID 891).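 Further: luciferin methyl ether substrate demethylated by CYP2D6 with NADPH regeneration; on the % scale 0 is the no-effect control and ±100 the full control effect; nearly all actives have a fitted effect of over 60% in size.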 In short, it runs like this:
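Luminescent read-out of luciferin formed by 5 nM human CYP2D6 demethylating 30 uM Luciferin-ME EGE (Km level) over 60 min at room temperature after NADPH regeneration addition. Data normalized to full inhibition by 1.43 uM quinidine.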

The target in experiment [11] is Cytochrome P450 2C19 (Homo sapiens) (UniProt P33261). The experiment in a line: qHTS Assay for Inhibitors and Substrates of Cytochrome P450 2C19 (AID 899). Further: on the % scale 0 is the no-effect control and ±100 the full control effect; nearly all actives have a fitted effect of over 60% in size. The method in brief: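 Reactions contain 5nM enzyme, 10uM Luciferin-H EGE (KM) and 50mM KPO4; compound preincubates 10 min at 37C, NADPH regeneration starts turnover for 60 min. Luminescence after detection reagent gives activity.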
Sequence of Cytochrome P450 2C19 (Homo sapiens) (P33261 whole entry, looked up): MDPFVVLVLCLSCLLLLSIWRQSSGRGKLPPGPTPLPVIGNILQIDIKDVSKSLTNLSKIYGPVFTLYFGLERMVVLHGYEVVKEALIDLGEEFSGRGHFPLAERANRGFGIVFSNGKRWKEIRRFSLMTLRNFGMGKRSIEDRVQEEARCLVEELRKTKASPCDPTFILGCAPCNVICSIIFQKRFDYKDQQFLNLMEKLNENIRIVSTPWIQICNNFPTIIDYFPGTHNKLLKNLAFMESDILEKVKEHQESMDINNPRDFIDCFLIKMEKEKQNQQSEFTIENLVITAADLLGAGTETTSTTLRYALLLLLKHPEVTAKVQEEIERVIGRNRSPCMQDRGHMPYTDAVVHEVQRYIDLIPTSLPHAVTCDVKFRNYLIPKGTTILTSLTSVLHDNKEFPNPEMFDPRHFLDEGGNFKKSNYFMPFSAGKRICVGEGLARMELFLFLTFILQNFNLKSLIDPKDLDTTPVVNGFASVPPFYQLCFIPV

Experiment [12] can be described thus: Confirmation and Secondary Assay for Modulators of Hemoglobin Beta Chain Splicing at IVS2 654 locus (AID 910).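 Further: HeLa cells stably carrying EGFP split by mutant beta-globin IVS2-654 intron; per-well total GFP intensity by laser scanning cytometry after 2-day treatment; % of control where 0% means no effect.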 The method in brief: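 Readout: per-well total peak green fluorescence (488 nm ex, 500–520 nm em) from objects 5–250 µm, reflecting correct splicing of an EGFP-654 reporter. Compounds were applied for 2 days at 37 °C to overnight-plated HeLa EGFP-654 cells; controls were DMSO and 500 nM IVS2-654 PNA.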

The nature of experiment [13]: qHTS Assay for Identification of Small Molecule Agonists for Thrombopoietin (TPO) Signaling Pathway (AID 917). Further: on the % scale 0 is the no-effect control and ±100 the full control effect. In short, it runs like this:
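Cell-based luciferase reporter screen. Mouse Ba/F3 line stably expressing human TPO receptor; IL-3 removed overnight before plating. Co-treatment with compound and EC50 TPO (26 pM), 24 hrs at 37 C, then luminescence.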

Experiment [14] in a line: Confirmation and Secondary Assay for Modulators of Hemoglobin Beta Chain Splicing at IVS2 705 locus (AID 930).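 Further: HeLa cells stably expressing the EGFP-705 splicing reporter; GFP fluorescence per well restored by corrected splicing of the IVS2-705 intron in EGFP; % of control where 0% means no effect.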 The method in brief:
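First, HeLa EGFP-705 cells are seeded at 500/well in Optimem with 2% FCS and left overnight. Next, compound or DMSO is added for 2 days. Finally wells are laser-scanned and total peak GFP intensity scored.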

In experiment [15] the target is Muscarinic acetylcholine receptor M1 (Rattus norvegicus) (UniProt P08482). The experiment in a line: qHTS Assay for Antagonists of Acetylcholine Muscarinic M1 Receptor: Measurement of IP-One Response (AID 944). Further: nearly all actives have a fitted effect of over 75% in size. The method in brief: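 Antagonist mode with rat M1 receptor transfected into CHO cells. Compound is added first for 10 min, carbachol at its EC80 follows for 30 min, and lysis reagents then allow TR-FRET detection of accumulated IP1.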
Sequence of Muscarinic acetylcholine receptor M1 (Rattus norvegicus) (P08482 whole entry, looked up): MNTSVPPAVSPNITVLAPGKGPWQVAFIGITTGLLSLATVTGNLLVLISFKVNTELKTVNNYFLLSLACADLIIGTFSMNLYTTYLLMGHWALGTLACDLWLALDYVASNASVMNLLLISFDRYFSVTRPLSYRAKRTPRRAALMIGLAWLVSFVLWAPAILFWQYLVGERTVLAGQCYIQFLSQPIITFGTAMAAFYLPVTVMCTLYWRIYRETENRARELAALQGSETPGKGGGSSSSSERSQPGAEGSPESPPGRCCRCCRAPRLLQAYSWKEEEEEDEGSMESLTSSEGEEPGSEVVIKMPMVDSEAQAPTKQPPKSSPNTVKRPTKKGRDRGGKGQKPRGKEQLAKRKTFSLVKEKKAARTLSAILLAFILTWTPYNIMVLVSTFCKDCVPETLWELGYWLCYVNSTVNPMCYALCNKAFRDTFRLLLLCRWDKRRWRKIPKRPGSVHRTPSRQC

In experiment [16] the target is Pyruvate kinase (Leishmania mexicana) (UniProt Q27686). Description: qHTS Validation Assay for Inhibitors of Leishmania Mexicana Pyruvate Kinase (AID 945).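 Further: 0% = DMSO only neutral control wells.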 The method in brief: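 qHTS eight-point titrations against 0.2 nM LmPYK (E451W) in imidazole buffer pH 7.2 with 0.5 mM PEP, 0.1 mM ADP; 1 h, room temperature. Readout: PKLight luminescence, normalized to neutral DMSO wells.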
Sequence of Pyruvate kinase (Leishmania mexicana) (Q27686 2-499 E452W): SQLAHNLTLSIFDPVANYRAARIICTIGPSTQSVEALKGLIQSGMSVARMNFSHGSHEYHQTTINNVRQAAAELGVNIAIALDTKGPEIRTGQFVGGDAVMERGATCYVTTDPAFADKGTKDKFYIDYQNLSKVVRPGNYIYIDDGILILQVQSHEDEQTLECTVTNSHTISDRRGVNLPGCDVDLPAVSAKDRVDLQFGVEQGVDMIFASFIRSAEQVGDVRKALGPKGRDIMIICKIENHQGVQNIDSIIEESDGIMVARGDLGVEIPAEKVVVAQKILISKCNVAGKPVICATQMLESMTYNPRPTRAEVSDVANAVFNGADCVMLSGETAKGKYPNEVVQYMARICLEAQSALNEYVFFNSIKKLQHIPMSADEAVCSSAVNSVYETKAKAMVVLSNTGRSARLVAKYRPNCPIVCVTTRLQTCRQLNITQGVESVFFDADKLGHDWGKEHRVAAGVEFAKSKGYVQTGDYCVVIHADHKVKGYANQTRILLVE

Experiment [17] concerns the target Alpha-galactosidase A (Homo sapiens) (UniProt P06280). The experiment in a line: Counterscreen for Glucocerebrosidase Inhibitors: qHTS Assay for Human alpha-Galactosidase at pH 4.5 (AID 992). Further: 0% is about no effect. In short, it runs like this:
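Fluorogenic 4-MU alpha-D-galactoside (80 uM) hydrolysis, 2 nM enzyme, pH 4.5 citrate buffer + 0.005% Tween-20; 20 min RT; NaOH/glycine pH 10 stop; Ex365/Em440. Compounds titrated 0.7 nM–77 uM; Hill-equation AC50.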
A general note: Counterscreens check selectivity or assay interference.

The target in experiment [18] is alpha-glucosidase (Oryza sativa, rice) (UniProt Q653V4). The experiment in a line: Counterscreen for Glucocerebrosidase Inhibitors: qHTS Assay for Rice alpha-Glucosidase at pH 5.0 (AID 997).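 Further: 0% = full activity with enzyme and -100% = basal without enzyme.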 The method in brief:
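Endpoint fluorogenic assay at pH 5.0: compounds (0.7 nM to 77 uM) titrated against 4 nM rice enzyme and 400 uM 4-MU-alpha-glucoside for 20 min at room temperature; NaOH/glycine stop, read ex 365/em 440 nm, Hill-fitted AC50.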

Experiment [19] in a line: Validation of Assay for Modulators of Lamin A Splicing (AID 1459; active means well fitted curve in the direction sought with a large enough effect in the signal ratio; the % refers to the signal ratio;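 further: cells exposed to compound for two days before reading; 0% is about no effect; ratio rise marks activators and ratio drop marks inhibitors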). In short, it runs like this: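 HeLa S3 lamin A-EGFP/DsRed2 stable clone, 600 cells/well, Opti-MEM 2% FBS; compounds by pin tool; 48 hrs, 37 °C/5% CO2; Acumen 488 nm scan, objects 10-100 um; GFP/RFP intensity ratio.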
A short description of experiment [20]: qHTS Assay for Lipid Storage Modulators (AID 1519; calls by dose curve). The note with it: Drosophila S3 cells, BODIPY lipid droplet/cell ratio, laser cytometry, cells loaded with oleic acid. The method in brief: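 Cells seeded at 5,000 per well were treated with compounds over a concentration series and loaded with oleic acid (400 uM, as added). Lipid droplet fluorescence (488 nm excitation, 500-530 nm channel) was read by laser-scanning cytometry and normalized to 20 uM Triacsin C.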

Each structure is given as a SMILES string. Where “and” joins values, the source holds several entries; their conditions need not be identical. Identical values can stand only once. Inconclusive results are not listed. Calls of active or inactive are those of the source. Unless noted, the call rests on the fitted dose curve; in most records, active means well fitted curve in the direction sought with a large enough effect; inconclusive means small, poorly fitted or top-dose-only effect, or another doubt; inactive means no such curve, though single readings can be large; an effect the other way counts as inactive or inconclusive.

Sequence of Cytochrome P450 2C9 (Homo sapiens) (P11712 whole entry, looked up): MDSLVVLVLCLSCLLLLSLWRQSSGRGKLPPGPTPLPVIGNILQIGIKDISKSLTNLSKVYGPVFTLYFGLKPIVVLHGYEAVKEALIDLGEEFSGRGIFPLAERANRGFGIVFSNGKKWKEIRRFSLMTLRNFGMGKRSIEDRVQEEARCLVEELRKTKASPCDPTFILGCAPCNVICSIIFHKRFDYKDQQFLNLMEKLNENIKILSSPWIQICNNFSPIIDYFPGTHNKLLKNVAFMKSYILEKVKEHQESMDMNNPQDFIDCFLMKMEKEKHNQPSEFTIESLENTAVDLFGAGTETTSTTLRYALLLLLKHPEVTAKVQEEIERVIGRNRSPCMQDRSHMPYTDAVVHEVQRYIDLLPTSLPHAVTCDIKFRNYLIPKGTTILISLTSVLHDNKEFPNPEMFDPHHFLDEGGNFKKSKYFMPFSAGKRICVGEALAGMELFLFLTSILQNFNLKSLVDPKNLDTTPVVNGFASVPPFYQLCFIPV
Sequence of 3',5'-cyclic-AMP phosphodiesterase 4B (Homo sapiens) (Q07343 whole entry, looked up): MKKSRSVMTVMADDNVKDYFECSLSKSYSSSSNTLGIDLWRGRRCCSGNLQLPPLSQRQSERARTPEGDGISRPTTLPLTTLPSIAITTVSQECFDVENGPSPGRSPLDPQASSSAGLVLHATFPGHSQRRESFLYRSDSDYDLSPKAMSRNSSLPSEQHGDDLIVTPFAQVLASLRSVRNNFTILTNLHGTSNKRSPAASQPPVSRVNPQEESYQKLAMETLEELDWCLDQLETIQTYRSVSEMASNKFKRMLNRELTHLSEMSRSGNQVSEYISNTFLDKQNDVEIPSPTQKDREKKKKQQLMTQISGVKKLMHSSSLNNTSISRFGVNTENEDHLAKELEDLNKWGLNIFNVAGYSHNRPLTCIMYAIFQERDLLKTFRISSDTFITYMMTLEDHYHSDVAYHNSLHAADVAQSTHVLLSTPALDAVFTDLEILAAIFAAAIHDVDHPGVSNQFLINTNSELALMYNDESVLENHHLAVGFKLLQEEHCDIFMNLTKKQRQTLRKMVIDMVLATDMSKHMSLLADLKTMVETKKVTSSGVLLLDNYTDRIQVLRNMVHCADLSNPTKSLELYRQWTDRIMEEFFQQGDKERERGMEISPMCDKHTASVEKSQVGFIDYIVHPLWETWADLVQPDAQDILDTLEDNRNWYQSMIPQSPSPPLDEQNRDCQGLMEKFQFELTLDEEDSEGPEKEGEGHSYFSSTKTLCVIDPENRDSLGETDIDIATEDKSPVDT
Sequence of Alpha-galactosidase A (Homo sapiens) (P06280 whole entry, looked up): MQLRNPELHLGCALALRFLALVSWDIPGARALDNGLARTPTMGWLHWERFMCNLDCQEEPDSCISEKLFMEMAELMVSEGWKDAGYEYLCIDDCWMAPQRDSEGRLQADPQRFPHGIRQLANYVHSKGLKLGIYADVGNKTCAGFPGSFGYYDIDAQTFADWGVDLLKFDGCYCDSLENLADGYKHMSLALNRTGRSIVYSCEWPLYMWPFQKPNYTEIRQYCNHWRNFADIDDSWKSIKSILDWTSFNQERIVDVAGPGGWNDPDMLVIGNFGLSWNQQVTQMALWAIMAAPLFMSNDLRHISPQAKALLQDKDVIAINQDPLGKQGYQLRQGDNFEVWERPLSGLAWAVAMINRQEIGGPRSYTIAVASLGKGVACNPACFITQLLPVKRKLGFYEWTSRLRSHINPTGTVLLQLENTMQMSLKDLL
Sequence of Cytochrome P450 2D6 (Homo sapiens) (P10635 whole entry, looked up): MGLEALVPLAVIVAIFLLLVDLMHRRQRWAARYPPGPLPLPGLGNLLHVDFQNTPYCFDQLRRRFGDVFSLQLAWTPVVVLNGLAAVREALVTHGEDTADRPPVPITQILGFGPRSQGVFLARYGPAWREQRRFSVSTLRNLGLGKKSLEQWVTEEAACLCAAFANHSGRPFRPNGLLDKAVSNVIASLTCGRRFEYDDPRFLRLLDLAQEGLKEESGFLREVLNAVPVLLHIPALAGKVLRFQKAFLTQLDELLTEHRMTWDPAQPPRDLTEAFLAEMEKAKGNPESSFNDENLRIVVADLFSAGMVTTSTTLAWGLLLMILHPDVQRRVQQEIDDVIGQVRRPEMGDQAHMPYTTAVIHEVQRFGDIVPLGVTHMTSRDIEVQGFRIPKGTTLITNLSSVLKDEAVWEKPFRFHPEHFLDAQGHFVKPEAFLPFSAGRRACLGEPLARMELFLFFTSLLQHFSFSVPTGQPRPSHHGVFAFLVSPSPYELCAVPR
Sequence of Guanine nucleotide-binding protein G(i) subunit alpha-1 (Homo sapiens) (P63096 whole entry, looked up): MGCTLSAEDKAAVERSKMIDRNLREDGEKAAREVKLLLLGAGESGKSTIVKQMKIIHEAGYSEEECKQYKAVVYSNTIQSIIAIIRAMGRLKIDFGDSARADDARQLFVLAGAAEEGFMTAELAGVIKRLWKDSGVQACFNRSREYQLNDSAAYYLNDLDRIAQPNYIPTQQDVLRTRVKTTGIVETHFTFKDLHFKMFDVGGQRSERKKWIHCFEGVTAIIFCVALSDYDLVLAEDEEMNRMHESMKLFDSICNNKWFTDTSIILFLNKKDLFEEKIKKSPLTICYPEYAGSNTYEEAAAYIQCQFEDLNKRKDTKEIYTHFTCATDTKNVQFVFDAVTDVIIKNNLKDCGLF

As for `O=C(O)c1cc(=O)c2ccc(Cl)cc2[nH]1`, the activity change, negative = inhibition in experiment [1] was -5.86% (inactive); in [2] it was 3.07% (inactive); in experiment [20] (at 57.5 µM (top of the series)), 4.77% (inactive) and 6.7% (inactive). Besides, the activity, negative = inhibition in experiment [3] is 42.7% (inactive). The Potency in experiment [4] and in experiment [5] was > 46 µM (inactive) throughout. Besides, the Potency entry in [6], in experiment [7], in experiment [9], in experiment [10], in [11] and in [13] was “inactive” in each case. Moreover, the Potency entry in experiment [15] and in experiment [16] was “inactive” in each case. For the same molecule, the result in experiment [8], in experiment [12], in [14], in experiment [17], in experiment [18] and in experiment [19] was inactive. Moreover, the max response in [20] (measured here: cell count channel max response) is 15.1% and -2.23%; in experiment [20] (measured here: lipid channel max response) it was 22.6% and 6.02%.

Source of the values: PubChem BioAssay (NCATS).
